Potency and activity, negative = inhibition data for 40 compounds are collected here from PubChem BioAssay (Tox21).

The structures appear in SMILES notation. Where “and” joins values, the source holds several entries; their conditions need not be identical. Equal values may be shown once. Inconclusive results are not listed. Where a call stands in place of a potency, no number is given. Unmarked numbers belong to inactive results. Calls of active or inactive are those of the source. Calls follow the shape of the dose curve; as a rule, active = well fitted inhibition curve with a large enough effect in the signal ratio in the repeat runs (not every such curve was filed as active); inconclusive = weak or mixed curves, or effect the other way; inactive = no such curve, though single readings can be large or run the other way; the % refers to the signal ratio.
Potency is read from the fitted curve at half-maximal effect.

Chain of Estrogen receptor beta (Homo sapiens) (Q92731 whole entry, looked up): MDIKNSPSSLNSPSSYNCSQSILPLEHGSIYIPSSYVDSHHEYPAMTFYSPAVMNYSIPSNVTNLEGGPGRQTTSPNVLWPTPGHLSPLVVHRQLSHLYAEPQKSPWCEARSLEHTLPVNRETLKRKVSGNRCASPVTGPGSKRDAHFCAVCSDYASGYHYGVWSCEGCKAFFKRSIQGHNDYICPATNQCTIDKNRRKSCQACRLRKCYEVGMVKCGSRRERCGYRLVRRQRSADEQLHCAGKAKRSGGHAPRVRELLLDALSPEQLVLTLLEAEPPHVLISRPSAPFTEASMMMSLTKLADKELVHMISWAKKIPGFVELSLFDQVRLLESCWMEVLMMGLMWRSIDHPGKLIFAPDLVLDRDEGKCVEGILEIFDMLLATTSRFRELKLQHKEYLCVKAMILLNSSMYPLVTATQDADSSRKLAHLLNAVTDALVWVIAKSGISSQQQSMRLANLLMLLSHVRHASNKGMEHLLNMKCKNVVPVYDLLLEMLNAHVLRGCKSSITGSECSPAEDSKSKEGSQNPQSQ

The test addresses Estrogen receptor beta (Homo sapiens) (UniProt Q92731). Description: qHTS assay to identify small molecule antagonists of the estrogen receptor beta (ER-beta) signaling pathway (AID 1259378). The conditions noted are these: ER-beta-UAS-bla HEK293T, beta-lactamase FRET ratio, 16 h; series mostly up to 92.4 µM. The text has this:
National Center for Advancing Translational Sciences [NCATS]
NIH Chemical Genomics Center [NCGC]
U.S. Environmental Protection Agency [EPA]
National Institutes of Environmental Health Sciences [NIEHS]
National Toxicology Program [NTP]
U.S. Food and Drug Administration [FDA]
Estrogen receptor (ER), a nuclear hormone receptor, plays an important role in development, metabolic homeostasis and reproduction. Two subtypes of ER, ER-alpha and ER-beta, have similar expression patterns with some uniqueness in both types. Endocrine disrupting chemicals (EDCs) and their interactions with steroid hormone receptors like ER causes disruption of normal endocrine function. To identify the compounds that inhibit ER signaling, an ER-beta-UAS-bla GripTite cell line (Life Technologies, Madison, WI, USA) containing a beta-lactamase reporter gene under the control of an UAS response element was used to screen Tox21 10K compound library.
Tox21 Assay Protocol Summary:
ER-beta-UAS-bla HEK293T cells were dispensed at 2,000 cells/4 uL of assay medium containing 2% charcoal stripped FBS per well into black wall/clear-bottom 1536-well plates using a Multidrop Combi (ThermoFisher Scientific, Waltham, MA) dispenser. After the assay plates were incubated at a 37C and 5% CO2 for 6 hr, 23 nL of compounds dissolved in DMSO, positive controls or DMSO only was transferred to the assay plate by a Pintool station (Kalypsys, San Diego, CA), followed by addition of 1 uL (1nM as final concentration) of 17-beta-estradiol (E2) in assay medium using a BioRAPTR FRD (Flying Reagent Dispenser, Aurora Discovery, San Diego, CA). The plates were incubated at 37C and 5% CO2 for 16 hr. Then 1 uL of LiveBLAzerTM B/G FRET substrate was added using a Flying Reagent Dispenser, the plates were incubated at room temperature for 2 hours, and fluorescence intensity was measured by an Envision plate reader (PerkinElmer, Shelton, CT).
As to `CCc1cccc(O)c1`, the Potency entry is “inactive”.
For `O=C(Cl)c1ccc(C(=O)Cl)cc1`, the Potency result was “inactive”.
As to `OCC(O)CS` (stereo not given), the Potency entry was “inactive”.
On the same count and under the same terms, the result for `CCCCCCCCCCCCCC(=O)O` reads “inactive”; that for `CCCCCCC(=O)O`, “inactive”.
`Cc1cc(CC(=O)O)n(C)c1C(=O)c1ccc(Cl)cc1`: the Potency result is “inactive”.
Take `CCCCCNCCCCC`: the Potency entry was “inactive”.
Same read-out and setting: the result for `CCc1cccc(CC)c1N` reads “inactive”; that for `CO[Si](CCCNCCN)(OC)OC`, “inactive”.
For `COC(=O)/C=C\C(=O)OC`, the Potency result is “inactive”.
The same measure, in the same setting: the same measure for `CCCCCCCCC(=O)O`: “inactive”.
In the case of `CC(=O)C(C)C`, the Potency entry was “inactive”.
Take `CCCCCCCCO`: the Potency result was “inactive”.
Regarding `COc1ccc([C@@H]2CC(=O)c3c(O)cc(O[C@@H]4O[C@H](CO[C@@H]5O[C@@H](C)[C@H](O)[C@@H](O)[C@H]5O)[C@@H](O)[C@H](O)[C@H]4O)cc3O2)cc1OC`, the Potency entry is “inactive”.
As to `NC(=O)NC(N)=O`, the Potency entry is “inactive”.
In the case of `Cc1cc(C)cc(O)c1`, the Potency result was “inactive”.
As for `CCCCCCCCCCCC(=O)N(C)CC(=O)O`, the activity, negative = inhibition is 1.54% [at 8.39 µM].
Take `COc1cc(NC(=O)CC(C)=O)c(OC)cc1Cl`: the Potency entry was “inactive”.
With `CC(CN1c2ccccc2Sc2ccccc21)N(C)C` (stereo not given), the Potency was 43.3 µM (active) and 29.8 µM (active).
Same read-out and setting: the result for `COc1c(Cl)ccc(Cl)c1C(=O)O` reads “inactive”; that for `OCc1ccc(Cl)cc1Cl`, “inactive”.
As for `CCCCCCCC(=O)O`, the Potency entry was “inactive”.
As for `C[Si](C)(C)N[Si](C)(C)C`, the Potency entry was “inactive”.
Turning to `CC(=O)OCc1ccc2c(c1)OCO2`, the Potency entry was “inactive”.
With `NCCNCCNCCN`, the Potency result was “inactive”.
As for `C=CC(C)(C)C`, the Potency entry is “inactive”.
Take `OCCOCCOCCOCCOCCO`: the Potency result is “inactive”.
`CC/C(C)=N/O`: the Potency entry was “inactive”.
On the same count and under the same terms, the result for `C1CCCNCC1` reads “inactive”.
As to `O=C1C(N(CO)C(=O)NCO)N(CO)C(=O)N1CO` (stereo not given), the Potency entry is “inactive”.
As to `CN=C(NC#N)NCCSCc1nc[nH]c1C`, the Potency entry is “inactive”.
Consider `Cc1cccc(C)c1[N+](=O)[O-]`, for which the Potency result is “inactive”.
In the case of `CCCCCC(C)=O`, the Potency result is “inactive”.
Take `Cc1ccc([N+](=O)[O-])cc1N`: the Potency entry is “inactive”.
Consider `CCCCC(=O)O`, for which the Potency entry is “inactive”.
In the case of `O=[N+]([O-])c1ccccc1C(F)(F)F`, the Potency entry is “inactive”.
On the same count and under the same terms, the same measure for `NC1CCCCC1N` (stereo not given): “inactive”.
Regarding `C=C(C)CC(C)(C)C`, the Potency entry is “inactive”.
On to `O=C1CCCCCCCCCCC1`, for which the Potency entry was “inactive”.
For `CC(=O)CC(=O)N(C)C`, the Potency entry is “inactive”.
